Usually inhibition stands for the change of the read-out against control, counted positive when it falls.

Inhibition data for 93 molecules are collected here from PubChem BioAssay AID488839 (Broad Institute, 2010).

Out of some 330,000 compounds screened, about 35 (0.01%) were called active. The list is a sample of the results. A number with no mark means an inactive call.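 How the source made its calls: active means highest replicate inhibition of at least 50% and at least 75% of replicates reaching 50%; inconclusive means only one of the two criteria met; inactive means both criteria failed.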

This assay deals with Cyclin-dependent kinase 5 (Homo sapiens) + Cyclin-dependent kinase 5 activator 1 (Homo sapiens) (UniProt Q00535+Q15078). In words: inhibitors of human CDK5/p35 kinase, primary screen, biochemical, single concentration (AID 488839).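 Further: plate controls were DMSO neutral control for no effect and GW8510 at 10 µM for full effect.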 The following applies: Recombinant CDK5/p35, ADP-Glo luminescence, 60 min; at 10 µM; stronger effect = higher value. (In ADP-Glo the light output rises with the ADP produced.)
Sequence of Cyclin-dependent kinase 5 (Homo sapiens) + Cyclin-dependent kinase 5 activator 1 (Homo sapiens) (Q00535 whole entry, looked up): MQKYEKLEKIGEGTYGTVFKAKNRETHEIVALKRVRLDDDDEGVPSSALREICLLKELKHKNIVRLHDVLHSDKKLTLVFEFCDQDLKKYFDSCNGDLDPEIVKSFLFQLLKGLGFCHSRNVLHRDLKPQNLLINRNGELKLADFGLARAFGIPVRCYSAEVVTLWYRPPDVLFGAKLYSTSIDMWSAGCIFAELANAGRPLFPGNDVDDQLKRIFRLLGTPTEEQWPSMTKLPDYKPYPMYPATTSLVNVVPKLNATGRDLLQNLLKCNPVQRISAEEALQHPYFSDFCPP
Sequence of Cyclin-dependent kinase 5 (Homo sapiens) + Cyclin-dependent kinase 5 activator 1 (Homo sapiens) (Q15078 whole entry, looked up): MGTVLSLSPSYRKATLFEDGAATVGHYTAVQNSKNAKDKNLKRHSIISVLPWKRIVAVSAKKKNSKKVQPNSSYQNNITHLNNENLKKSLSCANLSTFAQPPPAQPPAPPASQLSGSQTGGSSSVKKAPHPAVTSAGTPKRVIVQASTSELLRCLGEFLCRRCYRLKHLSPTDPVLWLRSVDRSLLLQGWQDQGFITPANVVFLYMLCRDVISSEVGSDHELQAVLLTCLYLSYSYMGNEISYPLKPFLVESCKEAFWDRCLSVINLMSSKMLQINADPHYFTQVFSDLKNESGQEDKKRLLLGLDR
Regarding `O=C(O)CN1C(=O)CC(Cc2ccccc2)C1=O` (stereo not drawn), the inhibition was -1.35%.
With `CC(Nc1ccccc1)c1cccnc1` (stereo not drawn), the inhibition is -1.25%.
The figure for `Cc1nc2nc(COc3ccccc3)[nH]n2c(=O)c1Cc1ccccc1` is -2%; for `Cc1csc(OCC(=O)Nc2ccc(C)c(C)c2)n1` it is -0.147%.
The figure for `CCS(=O)(=O)c1ccc(C(=O)NC)c(Cl)c1Cl` is -2.96%; for `CCc1cccc(C)c1N(C(=O)Cn1c(CO)nc2ccccc21)C(C)COC` (stereo not drawn) it is -0.226%; for `O=c1c2ccccc2ccc2ccc(P(=O)(O)O)cc12` it is 1.94%.
`CCC(C)N(C(=O)Cn1nc(C)c([N+](=O)[O-])c1C)C1CCS(=O)(=O)C1` (stereo not drawn): the inhibition is -0.0593%.
Regarding `Cc1c(CCO)c(=O)[nH]n1C(=O)c1c(F)cccc1F`, the inhibition is 0.283%.
The figure for `CC(C)[C@@H](C(=O)O)N(Cc1cccc(CN([C@H](C(=O)O)C(C)C)S(C)(=O)=O)c1)S(C)(=O)=O` is -2.67%.
With `Cc1cc(-c2csc(N)n2)c(C)n1-c1ccccc1`, the inhibition is 0.604%.
For the molecule `CCCN1C2=C(C(=O)CCC2)C(c2ccc(O)c(Br)c2)C2=C1CCCC2=O`, the inhibition was 2.42%.
With `CC(Oc1cccc(Cl)c1)C(=O)Nc1ccc(S(=O)(=O)Nc2ncccn2)cc1` (stereo not drawn) the figure was -1.05%; with `COc1cc(OC)cc(-c2c(C#Cc3ccsc3)c3cc(-c4ccc(OC)cc4F)ccc3n2C)c1`, 2.95%.
For `O=C1COc2ccc(S(=O)(=O)NCCc3ccc(Cl)cc3)cc2N1`, the inhibition is -4.51%.
With `Cc1cccc(N2O[C@H]3C=CC2CCCC3)n1` the figure was -0.772%; with `NS(=O)(=O)c1ccc(CCNC(=O)NC2CCCCC2)cc1`, -0.391%.
With `COc1cc(OC)c(C2=NOC(C(=O)Nc3c(C)n(C)n(-c4ccccc4)c3=O)C2)cc1Cl` (stereo not drawn) the figure was -0.625%; with `CCCCc1ccc(S(N)(=O)=O)cc1`, 0.729%.
The figure for `COc1ccc2c(c1)C=CC1(O2)N(CCO)c2ccccc2C1(C)C` (stereo not drawn) is 1.4%; for `CC(/C=C/C1(O)C(C)CC(=O)CC1(C)C)OC1OC(CO)C(O)C(O)C1O` (stereo not drawn) it is -0.525%; for `Cc1ccc(C(=O)N/C(=C/c2ccco2)C(=O)NCCc2c[nH]c3ccccc23)cc1C` it is 2.98%.
Turning to `CCOc1ccc(C(=O)NCC(=O)N2CCN(c3ccc(C(F)(F)F)cn3)CC2)cc1`, the inhibition was -6.9%.
With `COc1ccccc1OCCNC(=O)C(CCSC)NC(=O)COc1ccccc1` (stereo not drawn) the figure was 1.86%; with `O=C(C1CCCO1)N(Cc1ccccc1)c1ccccc1` (stereo not drawn), -1.15%; with `O=C(Nc1ccn(CCCNCc2ccc3[nH]ccc3c2)c(=O)n1)OCc1ccccc1`, 1.87%.
On to `O=C(CNC(=O)c1ccc2ccccc2c1)Nc1ncccc1O`, for which the inhibition was -1.57%.
For the molecule `COc1cc(C2/C(=C(\O)c3ccc4c(c3)CC(C)O4)C(=O)C(=O)N2c2nnc(C)s2)cc(OC)c1OC` (stereo not drawn), the inhibition is -1.78%.
Consider `COc1cc(S(=O)(=O)N2CCOCC2)ccc1NC(=O)COc1ccc(N(C)S(=O)(=O)c2ccc(C)cc2)cc1`, for which the inhibition was -0.554%.
The figure for `O=S(=O)(NCc1ccccc1Cl)c1cnc[nH]1` is 0.727%.
Take `O=C(OCC(=O)N1CCN(C(=O)c2ccco2)CC1)c1c(Cl)cccc1Cl`: the inhibition was 0.768%.
In the case of `O=c1c2ccccc2ncn1CCc1ccncc1`, the inhibition is 1.49%.
As to `CCOc1ccc(S(=O)(=O)N/N=C(\C)c2ccc(Cl)c(Cl)c2Cl)cc1`, the inhibition was 1.98%.
The figure for `CN(C)C1=NC[C@H](Cc2ccccc2)N1CCc1ccc(F)cc1` is 0.95%; for `O=S(=O)(/N=C(/Nc1ccccc1)c1ccccc1)c1cccs1` it is 0.387%; for `OCc1nc(CO)n(Cc2ccccc2)n1` it is -0.111%.
As for `COc1ccc(CCNC(=O)C(=O)NCC2OCCN2S(=O)(=O)c2ccc(OC)c(C)c2)cc1` (stereo not drawn), the inhibition is 1.39%.
Consider `O=C(OCC(=O)N1CCCC1)c1ccc(Cl)nc1`, for which the inhibition is 1.02%.
For `CCCCC(=O)Nc1nnc(S(=O)(=O)N(C)Cc2ccco2)s1`, the inhibition is 1.6%.
The figure for `CCn1cc(CN2CCCC(CNS(=O)(=O)Cc3ccccc3)C2)cn1` (stereo not drawn) is 0.0333%; for `CCc1[nH]nc(C(=O)N2CCCC(CNS(=O)(=O)c3cccs3)C2)c1C` (stereo not drawn) it is 0.235%.
With `CCN1C(=O)CS/C1=N\c1nccs1` the figure was 0.817%; with `O=C(c1cccs1)C1C(c2ccc(Br)cc2)NC(=S)NC1(O)C(F)(F)F` (stereo not drawn), 1.75%; with `CCc1ccc(-c2cc(C(=O)NN3CCN(C)CC3)c3ccccc3n2)cc1`, 2.52%.
In the case of `Cc1oc(C(N)=O)cc1COc1ccc(C(N)=O)cc1`, the inhibition was 1.55%.
With `O=C(CNCc1ccc(F)cc1)Nc1ccccc1-c1ccccc1` the figure was 0.549%; with `S=C(NCC1CCCO1)N1CCN(c2ccc(Cl)c(Cl)c2)CC1` (stereo not drawn), -0.238%.
With `COc1ccc(-c2nc3n(c2Br)CCC3)cc1` the figure was 1.75%; with `O=C(Nc1cccc(Cl)c1)Nc1ccccc1NS(=O)(=O)c1cccs1`, -1.4%.
With `COc1ccccc1CNC(=O)COC(=O)c1cccs1` the figure was 0.781%; with `COC(C[C@@H](O)C[C@@H](O)[C@H](C)OCc1ccccc1)OC`, -0.836%; with `N#Cc1ccccc1Sc1ccccc1C(=O)OCC(=O)NC1CCCCC1`, -1.96%.
Regarding `O=C(CN(C(=O)c1nsc(Cl)c1Cl)c1cccc(F)c1)NC1CCCC1`, the inhibition was 0.211%.
The figure for `NC1=NC(=O)C2(COC(c3ccccc3Cl)OC2)S1` (stereo not drawn) is 0.407%; for `Cn1c(=O)c([N+](=O)[O-])c(Oc2ccccc2)c2ccccc21` it is 3.54%; for `COc1cc(CNCc2cccs2)cc(Br)c1OC` it is -3.09%.
With `O=S1(=O)CSCS(=O)(=O)C1` the figure was -3.39%.
Consider `Cc1nn(C)c(C)c1C(C)NC(=O)c1ccc(OC2CCN(Cc3ccccn3)CC2)cc1` (stereo not drawn), for which the inhibition was -0.745%.
With `Cc1cccc(N(Cc2ccccc2)C(=O)c2cc(S(=O)(=O)N3CCOCC3)ccc2F)c1`, the inhibition was -2.98%.
On to `CCCCNC(=O)N(O)C1N(/N=C/c2ccc(N(C)C)cc2)C(=S)SC1(C)C` (stereo not drawn), for which the inhibition is -0.992%.
Consider `Cc1ccc(-c2csc(N(Cc3ccco3)C(=O)c3cccs3)n2)cc1`, for which the inhibition was 0.457%.
The figure for `c1cc(-n2cnnn2)ccc1NC1=NCCC1` is -1.51%; for `CCc1ccccc1N(CC(=O)N1CCN(c2ccccc2F)CC1)S(C)(=O)=O` it is 0.372%.
With `O=C(CCn1c(=S)[nH]c2cc3c(cc2c1=O)OCO3)NCc1ccc(Cl)cc1`, the inhibition is 1.02%.
With `Cc1cccc(C)c1NC1=NC(=S)N(c2ccc(N(C)C)cc2)C1(C)C` the figure was -0.0411%.
With `COC(=O)c1sc(C(F)(F)F)c(-c2ccccc2)c1S(=O)(=O)N(C)C` the figure was -0.853%; with `CCOC(=O)c1nc(-c2ccc3c(c2)OCO3)[nH]c1C`, -1.03%; with `CC(=O)NC(CC(=O)Nc1nc(-c2ccccc2)c(C(C)=O)s1)c1ccccc1` (stereo not drawn), 0.222%.
With `CON(C)S(=O)(=O)c1ccc2c(c1)NC(=O)C1CCCN21` (stereo not drawn) the figure was -2.05%.
Take `Cc1ccc(OCCCCc2c(C)n[nH]c2C)cc1`: the inhibition is 0.0918%.
For `COC(=O)c1cc(S(=O)(=O)Nc2ccc(C)c(F)c2)c[nH]1`, the inhibition was 1.29%.
As to `O=c1cc(Cl)c2ccccc2n1-c1ccccc1`, the inhibition was -0.318%.
The figure for `COc1ccc(C(=O)N2CCN(c3ccc(C(C)=O)cc3F)CC2)cc1S(=O)(=O)NC1CC1` is 0.384%.
The figure for `COc1ccc(C(C)NC(=S)NC2CCCCC2)cc1OC` (stereo not drawn) is -2.83%; for `CCOc1ccccc1NC(=O)COc1ccc(S(=O)(=O)N2CCCC2)cc1` it is -0.338%.
The figure for `COc1ccc(CCNC(=O)CCc2cn(C)c3ccccc23)c(OC)c1` is 1.21%.
As to `COc1ccc(-c2nc(CN3CCN(c4ncccn4)CC3)c(C)o2)cc1C`, the inhibition is 0.124%.
Turning to `COc1ccc(S(=O)(=O)N(CCCN2CCCC2=O)Cc2cc3c(C)ccc(C)c3[nH]c2=O)cc1`, the inhibition was -2.49%.
With `CCCCN(CC(=O)Nc1cccc(S(=O)(=O)N2CCCC2)c1)Cc1nc2ccccc2c(=O)[nH]1` the figure was 0.255%; with `C=CCn1c(-c2ccccc2OCC)n[nH]c1=S`, -0.312%.
With `Cc1ccc(NC2CCCN(C(=O)CCc3cn[nH]c3)C2)cc1C` (stereo not drawn) the figure was 0.302%.
With `CCCNC(=O)NCc1ccc(N2CCCC2=O)cc1`, the inhibition is -1.59%.
`Cc1nn(-c2ccccc2)c(CC(C)(C)C(=O)O)c1C(=O)O`: the inhibition is 0.362%.
As to `O=C1c2ccccc2C(O)N1Cc1ccccc1Cl` (stereo not drawn), the inhibition is -1.45%.
With `Cc1cccc(-n2c(SCC(=O)Nc3cccc(S(=O)(=O)NC4=NCCCCC4)c3)nc3ccccc3c2=O)c1C` the figure was 0.0416%.
With `CN(C(=O)CC1C(=O)NCCN1Cc1ccc2ccccc2c1)C1CCOCC1` (stereo not drawn) the figure was 0.878%.
With `COc1ccc(C(C)NC(=O)C2CCCC2)cc1` (stereo not drawn) the figure was -1.29%.
Consider `O=C(NCCc1nnc2ccc(SCC(=O)N3CCOCC3)nn12)c1ccccc1`, for which the inhibition was -3.67%.
On to `CCOC(=O)c1cnc2ccc(F)cc2c1Nc1ccc2c(c1)OCCO2`, for which the inhibition was -0.0856%.
Regarding `Cc1ccc(NS(=O)(=O)c2c(C)[nH]c(=O)[nH]c2=O)cc1C`, the inhibition was -1.59%.
Regarding `CC1CCCCC1NCC(=O)Nc1ccccc1C(=O)Nc1ccccc1` (stereo not drawn), the inhibition was -1.88%.
As to `COCCn1c(SC(C)C(=O)NC2CC2)nnc1-c1cccc(C)c1` (stereo not drawn), the inhibition is -7.75%.
The figure for `COCC(C)n1c(C)cc(C(=O)COc2ccc(C)nc2[N+](=O)[O-])c1C` (stereo not drawn) is 1.15%.
